# Rows were chosen to be rich in hits. Some 27% of all compounds tested hit in one or more screens of this group.
# CYP2C9 inh = inhibitors of human CYP2C9; actives 20% (n = 96,000); P11712; inhibition, % at 5 µM; CYP2C9 Supersomes, luciferin-H conversion, luminescence;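 active = blocking of liver enzyme CYP2C9 beyond about 50% at 5 µM, limit read from the data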
# CYP2C19 activ = activators of human cytochrome P450 2C19; P33261; recombinant CYP2C19, luciferin-H EGE luminescence; stronger effect = higher value; 0 = fully inhibited enzyme, 1 = untreated enzyme; activation factor at 5 µM; 96,000 tested, under 10 active; AID 1025;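 active = activation factor of at least 2 at 5 µM in the primary screen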
# CYP2C9 act = increases human cytochrome P450 2C9 activity | P11712 | recombinant CYP2C9, luciferin-H conversion, luminescence; stronger effect = higher value; factor 1 = untreated enzyme, 0 = blocked | activation factor at 5 µM | actives 1.4% (n = 96,000) | AID 1024;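 active = activation factor of 2 or more for CYP2C9 at a 5 µM dose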
# Pyk2 oligo antag = blocks oligomerization of human Pyk2 in cells | actives 0.83% (n = 99,000) | Q14289 | z-score (the deposit names both 25 µM and 10 µM) | Q293 cells, Pyk2 FERM NanoBiT luminescence; stronger effect = lower value | AID 1347419;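 active = Z-score of -3 or lower, scaled per plate to the spread of control and sample wells; inactive = z-score above -3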;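 note: negative z-score means lost luminescence so less FERM oligomerization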
# Target sequence (Q14289 whole entry, looked up): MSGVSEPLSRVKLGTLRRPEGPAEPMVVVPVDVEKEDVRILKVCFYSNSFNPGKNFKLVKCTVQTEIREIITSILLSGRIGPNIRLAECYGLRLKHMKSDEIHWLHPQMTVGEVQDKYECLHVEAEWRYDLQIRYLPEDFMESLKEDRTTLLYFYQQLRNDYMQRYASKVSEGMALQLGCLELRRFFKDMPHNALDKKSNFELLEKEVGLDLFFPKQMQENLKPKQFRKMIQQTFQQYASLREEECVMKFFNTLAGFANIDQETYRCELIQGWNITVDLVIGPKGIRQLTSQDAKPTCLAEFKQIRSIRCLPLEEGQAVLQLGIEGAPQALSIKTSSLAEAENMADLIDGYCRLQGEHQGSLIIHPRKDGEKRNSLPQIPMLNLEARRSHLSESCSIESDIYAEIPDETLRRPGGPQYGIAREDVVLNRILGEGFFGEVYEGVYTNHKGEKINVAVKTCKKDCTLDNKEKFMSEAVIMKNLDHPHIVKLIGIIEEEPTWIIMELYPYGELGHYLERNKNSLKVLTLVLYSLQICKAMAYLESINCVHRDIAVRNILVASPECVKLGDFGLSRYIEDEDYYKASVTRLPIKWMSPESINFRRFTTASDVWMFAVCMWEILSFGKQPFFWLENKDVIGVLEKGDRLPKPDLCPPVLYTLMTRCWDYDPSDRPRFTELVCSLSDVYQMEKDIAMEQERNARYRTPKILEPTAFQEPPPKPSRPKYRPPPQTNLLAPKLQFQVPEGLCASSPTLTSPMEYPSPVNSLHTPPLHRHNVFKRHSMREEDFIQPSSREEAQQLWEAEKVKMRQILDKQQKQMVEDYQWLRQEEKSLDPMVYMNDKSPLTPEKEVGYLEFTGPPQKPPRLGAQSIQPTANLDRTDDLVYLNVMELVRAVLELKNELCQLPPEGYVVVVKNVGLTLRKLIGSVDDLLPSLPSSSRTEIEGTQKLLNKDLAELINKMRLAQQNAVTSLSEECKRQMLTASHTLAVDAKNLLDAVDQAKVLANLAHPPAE
# Cav3 T inh = inhibitors of human Cav3.2 T-type calcium channel. B-score at 10 µM. O95180. Cav3.2-expressing cells, Fluo-4 calcium fluorescence FDSS; stronger effect = lower value. actives 4% (n = 100,000);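 active = single-dose well whose peak fluorescence ratio is a statistical outlier from its plate by either plate-standardised score or position-corrected B-score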
# CYP2C19 inh = human CYP2C19 inhibition | P33261 | CYP2C19 Supersomes, luciferin-H EGE luminescence, 30 min | inhibition, % at 5 µM | actives 21% (n = 96,000) | AID 778;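 active = CYP2C19 inhibition above a set limit at 5 µM in the primary screen, cut at about 50% in these data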
# Numbers stand for hits; - = inactive; . = no result given.
SMILES,CYP2C9 inh,CYP2C19 activ,CYP2C9 act,Pyk2 oligo antag,Cav3 T inh,CYP2C19 inh
CCCCn1c(NC(=O)c2ccccc2Cl)c(C#N)c2nc3ccccc3nc21,-,-,-,-,-8.8,-
O=C(CN1C(=O)c2cccc3cccc1c23)NCc1ccc2c(c1)OCO2,-,-,4,-,-,68
COc1ccc(CCc2cc(OC)cc(=O)o2)cc1,.,.,.,.,-,.
CC(NCc1ccc2c(c1)OCO2)C(=O)NC1CCCc2ccccc21 (stereo not drawn),-,-,-,-,-,-
CN1CCN(c2ccccc2NC(=O)C(Cc2ccccc2)n2cccc2)CC1 (stereo not drawn),.,.,.,.,-,.
Cc1ccccc1-n1c(C)nnc1SCC(=O)N1CC(=O)Nc2ccccc21,-,-,-,-,-,70.2
CCn1c(=O)c(C(=O)Nc2cccnc2)c(O)c2ccccc21,.,.,.,-,.,.
Cc1ccc(S(=O)(=O)N2CCC(C(=O)N3CCC(C(=O)NCc4cccnc4)CC3)CC2)cc1,-,-,-,-,-,-
O=C(CSc1cccc(C(F)(F)F)c1)N1CCN(S(=O)(=O)c2ccccc2)CC1,-,-,-,-,-,59
COC(=O)c1ccc(S(=O)(=O)N2CCCCC2)o1,-,-,-,-,-,-
CC(C)(C)n1nnnc1C(c1cccnc1)N(Cc1ccccc1)Cc1cccs1 (stereo not drawn),60.7,-,-,-3.59,-,-
CC(C)(C)C(=O)NNC(=O)CCCOc1ccc(Cl)cc1Cl,-,-,-,-,-,-
CC(=O)n1nc(-c2ccco2)nc1SCc1ccccc1,-,-,-,.,-,66.2
COC(=O)CC1SC(=O)NC1=Nc1ccc(OC)cc1 (stereo not drawn),-,-,-,-,.,-
Cc1ccc(C(=O)Nc2ccc3c(c2)nc2n3CCSC2)cc1,-,-,-,-,-,-
CCOc1ccccc1N1Cc2cc(C)c(C)cc2C1,-,-,-,.,-,54.4
c1ccc(CCNc2nnnn2-c2ccccc2)cc1,-,-,-,-,-,58
COc1ccccc1Cc1nc(-c2ccc(Br)o2)no1,-,-,-,.,-,90
COCCNC(=O)C(OC(=O)CC1Sc2ccccc2NC1=O)c1ccncc1 (stereo not drawn),87.3,-,-,-,-,82.9
Cc1cccc(NS(=O)(=O)c2ccc3c(c2)OCCO3)c1,-,-,-,-,-,100
O=C(Nc1nnc(-c2cccs2)o1)c1cccc(F)c1,.,.,.,.,-,.
COc1ccc2[nH]c(=O)c(CN(C(=O)c3ccco3)C3CCCCC3)cc2c1,-,-,-,-,-,-
COc1ccc2[nH]cc(C(=O)CN3CCCC(C)C3)c2c1 (stereo not drawn),-,-,-,-,-,-
Cc1cc(=O)[nH]c(Nc2ccc(C(=O)OC(C)C)cc2)n1,-,-,-,-,-,-
CCCCOc1ccc(Cl)cc1CSc1n[nH]c(C)n1,64.5,-,-,-,-,84.7
SMILES,CYP2C9 inh,CYP2C19 activ,CYP2C9 act,Pyk2 oligo antag,Cav3 T inh,CYP2C19 inh
COc1ccc(-c2cc(C(=O)NCCc3ccccc3)no2)cc1OC,-,-,-,-,-,-
COc1cnc(SCc2ccc(Cl)cc2Cl)nc1Cl,-,-,-,-,-,-
O=C(COC(=O)C1CCCN1C(=O)c1cccs1)Nc1ccc2c(c1)OCO2 (stereo not drawn),-,-,-,-,-,-
C=CCn1c(SCc2cccc3ccccc23)nnc1-c1cccnc1,-,-,-,-,-,88.7
Cc1nc(-c2ccccc2)cc(N2CCCC2)n1,-,-,-,-,-,51
CC(C)(C)c1ccc(Cn2nnc3c(=O)[nH]c(C4CCN(C(=O)Cc5cccs5)CC4)nc32)cc1,99,-,-,-,-,91
Cc1oc2cc(O)cc(C)c2c(=O)c1-c1cnn(-c2ccccc2)c1,-,-,-,-3.8,.,-

# Source: PubChem (several laboratories)
